# Results reported in PubChem BioAssay (Tox21).
# Values joined by “and” are separate entries in the source; they are usually repeats but may differ in a detail not shown here. Equal values may be shown once. Records with an inconclusive call do not appear. Active and inactive are the calls of the source. The call rests on the fitted dose curve; in most records, active means well fitted curve in the direction sought with a large enough effect in the repeat runs; inconclusive means weak or mixed curves; inactive means no such curve, though single readings can be large; an effect the other way counts as inactive or inconclusive.
# Biological target: Nuclear receptor subfamily 1 group I member 2 (Rattus norvegicus) (UniProt Q9R1A7)
# Assay: Rat pregnane X receptor (rPXR) activation by small molecules, qHTS assay (AID 1346983); further: nearly all actives have a fitted effect of over 20% in size
# Conditions: rPXR luciferase reporter cells, One-Glo luminescence, 24 h; max activation: active compounds read high
# Outline: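 Cell-based rPXR activation assay: rPXR cells, 2,000 per well, rested 5hr at 37 C, then exposed to compounds in DMSO for 24 hr at 37 C. Luciferase activity read by One-Glo luminescence after 30 min at room temperature.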
# On the % scale 0 is the no-effect control and ±100 the full control effect.
# Chain of Nuclear receptor subfamily 1 group I member 2 (Rattus norvegicus) (Q9R1A7 whole entry, looked up): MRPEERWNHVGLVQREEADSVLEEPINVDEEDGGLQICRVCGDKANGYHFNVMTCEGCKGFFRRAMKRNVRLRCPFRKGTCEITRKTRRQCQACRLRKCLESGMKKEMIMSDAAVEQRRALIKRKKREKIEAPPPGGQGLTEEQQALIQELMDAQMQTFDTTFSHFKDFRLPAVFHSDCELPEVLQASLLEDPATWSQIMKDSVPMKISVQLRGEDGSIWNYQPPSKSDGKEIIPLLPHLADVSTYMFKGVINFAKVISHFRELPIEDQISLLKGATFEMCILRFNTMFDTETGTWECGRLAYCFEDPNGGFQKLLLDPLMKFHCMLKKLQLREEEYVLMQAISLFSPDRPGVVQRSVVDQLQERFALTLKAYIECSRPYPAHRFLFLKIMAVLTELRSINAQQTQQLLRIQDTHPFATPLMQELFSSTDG
row,Structure (SMILES),max activation
1,O=C(Nc1ccc(Oc2ccc(Cl)cc2)c(Cl)c1)c1cc(I)cc(I)c1O,-12.9% (inactive)
2,Oc1c(Cl)cc(Cl)c2cccnc12,4.53% (inactive)
3,CN(C/C=C/C#CC(C)(C)C)Cc1cccc2ccccc12,0.136% (inactive)

# Biological target: Nuclear receptor subfamily 1 group I member 2 (Homo sapiens) (UniProt O75469)
# Assay: CYP3A4 induction through human pregnane X receptor (PXR) by small molecules, qHTS assay (AID 1346984); further: nearly all actives have a fitted effect of over 40% in size; further: potency means the concentration at half of the fitted maximal effect
# Conditions: DPX-2 HepG2 PXR, CYP3A4-luciferin luminescence, 24 h; series mostly up to 46.1 µM
# Outline: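 Quantitative HTS in DPX-2 cells, i.e. HepG2 transfected with PXR response element and CYP3A4-promoter luciferase. Compounds in DMSO incubated 24hr at 37C; then P450-Glo CYP3A4 substrate, 3uM final, 3hr; One-Glo luminescence.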
row,Structure (SMILES),Potency
1,CCCCCCCCCCCCCCCC[N+](C)(C)CCN(Cc1ccc(OC)cc1)c1ncccn1,inactive
2,O=C(Nc1ccc(Oc2ccc(Cl)cc2)c(Cl)c1)c1cc(I)cc(I)c1O,22.4 µM (active)
3,O=c1c(-c2ccccc2)c1-c1ccccc1,inactive
4,CCCCCCCCOc1ccccc1C(=O)Nc1ccc(C(=O)OCC[N+](C)(CC)CC)cc1,inactive
5,O=C(OC[C@H]1O[C@@H](OC(=O)c2cc(O)c(O)c(OC(=O)c3cc(O)c(O)c(O)c3)c2)[C@H](OC(=O)c2cc(O)c(O)c(OC(=O)c3cc(O)c(O)c(O)c3)c2)[C@@H](OC(=O)c2cc(O)c(O)c(OC(=O)c3cc(O)c(O)c(O)c3)c2)[C@@H]1OC(=O)c1cc(O)c(O)c(OC(=O)c2cc(O)c(O)c(O)c2)c1)c1cc(O)c(O)c(OC(=O)c2cc(O)c(O)c(O)c2)c1,inactive

# Biological target: Nuclear receptor subfamily 1 group I member 2 (Homo sapiens) (UniProt O75469)
# Assay: Human pregnane X receptor (PXR) activation by small molecules, qHTS assay (AID 1346985); further: nearly all actives have a fitted effect of over 40% in size; further: potency means the concentration at half of the fitted maximal effect
# Conditions: DPX-2 HepG2 CYP3A4-luciferase, 24 h; series mostly up to 38.3 µM
# Outline: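 DPX-2 cells (HepG2 co-transfected with a PXR response element and a CYP3A4-promoter luciferase construct) were seeded at 2,000 per well, rested 5 hr at 37C, then exposed to DMSO-dissolved compounds for 24 hr. Activation was read as luciferase luminescence.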
row,Structure (SMILES),Potency
1,CCCCCCCCCCCCCCCC[N+](C)(C)CCN(Cc1ccc(OC)cc1)c1ncccn1,inactive
2,O=C(Nc1ccc(Oc2ccc(Cl)cc2)c(Cl)c1)c1cc(I)cc(I)c1O,22.4 µM (active)
3,O=c1c(-c2ccccc2)c1-c1ccccc1,inactive
4,CCCCCCCCOc1ccccc1C(=O)Nc1ccc(C(=O)OCC[N+](C)(CC)CC)cc1,inactive
5,Oc1c(Cl)cc(Cl)c2cccnc12,28.2 µM (active)
6,O=C(OC[C@H]1O[C@@H](OC(=O)c2cc(O)c(O)c(OC(=O)c3cc(O)c(O)c(O)c3)c2)[C@H](OC(=O)c2cc(O)c(O)c(OC(=O)c3cc(O)c(O)c(O)c3)c2)[C@@H](OC(=O)c2cc(O)c(O)c(OC(=O)c3cc(O)c(O)c(O)c3)c2)[C@@H]1OC(=O)c1cc(O)c(O)c(OC(=O)c2cc(O)c(O)c(O)c2)c1)c1cc(O)c(O)c(OC(=O)c2cc(O)c(O)c(O)c2)c1,10 µM (active)

# Biological target: Cytochrome P450 2D6 (Homo sapiens) (UniProt P10635)
# Assay: Cytochrome P450 Family 2 Subfamily D Member 6 (CYP2D6) small molecule antagonists: luciferase reporter qHTS assay (AID 1671196); further: nearly all actives have a fitted effect of over 50% in size; further: potency means the concentration at half of the fitted maximal effect
# Conditions: P450-Glo CYP2D6 enzyme assay, luciferin luminescence, 1 h; series mostly up to 115 µM
# Outline: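 Enzyme and proluciferin substrate were first combined with test chemical for 10 min at room temperature. Adding NADPH regeneration solution started a 1 h reaction, stopped with luciferin detection reagent and read by luminescence 20 min later.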
# Chain of Cytochrome P450 2D6 (Homo sapiens) (P10635 whole entry, looked up): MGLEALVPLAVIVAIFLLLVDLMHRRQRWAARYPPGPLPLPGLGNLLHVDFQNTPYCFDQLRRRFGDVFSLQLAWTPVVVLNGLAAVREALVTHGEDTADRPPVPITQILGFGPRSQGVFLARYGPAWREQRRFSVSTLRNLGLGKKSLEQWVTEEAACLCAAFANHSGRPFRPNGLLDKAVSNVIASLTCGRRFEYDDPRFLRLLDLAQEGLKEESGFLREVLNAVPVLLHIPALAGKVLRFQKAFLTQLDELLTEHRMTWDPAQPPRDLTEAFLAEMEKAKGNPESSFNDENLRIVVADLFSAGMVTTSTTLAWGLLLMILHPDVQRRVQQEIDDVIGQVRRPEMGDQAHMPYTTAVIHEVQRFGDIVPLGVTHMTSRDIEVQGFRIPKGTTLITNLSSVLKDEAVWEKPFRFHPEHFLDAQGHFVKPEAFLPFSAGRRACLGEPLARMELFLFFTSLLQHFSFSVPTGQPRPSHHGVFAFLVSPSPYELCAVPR
Structure (SMILES),Potency,"activity change, negative = inhibition"
CCN(C(=O)c1cc(C)cc(OC[C@H](C)Nc2ccncc2)c1)C(C)C,22.2 µM (active),
CCCCCCCCCCCCCCCC[N+](C)(C)CCN(Cc1ccc(OC)cc1)c1ncccn1,15.5 µM (active),
C[n+]1ccn(Cc2ccccc2)c1,31.6 µM (active),
O=C(Nc1ccc(Oc2ccc(Cl)cc2)c(Cl)c1)c1cc(I)cc(I)c1O,inactive,
CCCC(C)c1ccccc1O (configuration not stated),inactive,
CC(C)OC(=O)c1cc2c(OCC(O)CNC(C)(C)C)cccc2[nH]1 (configuration not stated),13.8 µM (active),
CCc1oc2ccccc2c1C(=O)c1cc(Br)c(O)c(Br)c1,inactive,
O=c1[nH]sc2cc(Cl)ccc12,inactive,
CC1=C(/C=C/C(C)=C/C=C/C(C)=C/C=O)C(C)(C)CCC1,63 µM (active),
CCCCCCCCOc1ccccc1C(=O)Nc1ccc(C(=O)OCC[N+](C)(CC)CC)cc1,38.9 µM (active),
CCCCCCCCCCCC(=O)NCCCN(C)C,12.6 µM (active),
CN(C)c1ccc(C2(c3ccc(N(C)C)cc3)OC(=O)c3cc(N(C)C)ccc32)cc1,inactive,
CCCCCCCCOC(=O)c1ccc(O)cc1,56.2 µM (active) and 39.9 µM (active),
COCCCC/C(=N\OCCN)c1ccc(C(F)(F)F)cc1,1.95 µM (active),
CCC1OCC(COc2ccc(Oc3ccccc3)cc2)O1 (configuration not stated),inactive,
O=C1C=CC(=O)N1,inactive,
O=C(Oc1ccccc1)c1ccccc1C(=O)Oc1ccccc1,inactive,
CN(C/C=C/C#CC(C)(C)C)Cc1cccc2ccccc12,0.275 µM (active),
CN(C)CCCOC1(Cc2ccccc2)CCCCCC1,1.55 µM (active),
COC(=O)C1=C(C)NC(C)=C(C(=O)OCCc2ccc(N3CCN(C(c4ccccc4)c4ccccc4)CC3)cc2)C1c1cccc([N+](=O)[O-])c1 (configuration not stated),inactive,
CCc1cc(SCc2sc(-c3ccc(C(F)(F)F)cc3)nc2CN2CCN(c3ccc(OC)cc3)CC2)ccc1OCC(=O)O,inactive,
O=C(OC[C@H]1O[C@@H](OC(=O)c2cc(O)c(O)c(OC(=O)c3cc(O)c(O)c(O)c3)c2)[C@H](OC(=O)c2cc(O)c(O)c(OC(=O)c3cc(O)c(O)c(O)c3)c2)[C@@H](OC(=O)c2cc(O)c(O)c(OC(=O)c3cc(O)c(O)c(O)c3)c2)[C@@H]1OC(=O)c1cc(O)c(O)c(OC(=O)c2cc(O)c(O)c(O)c2)c1)c1cc(O)c(O)c(OC(=O)c2cc(O)c(O)c(O)c2)c1,,-17.1% [at 23.6 µM] (inactive)
CC1(C)CCC(C)(C)c2cc(C(=O)Nc3ccc(C(=O)O)cc3)ccc21,inactive,
